An excerpt weighted towards active compounds, which were near 10% of everything screened.
Six1-Eya2 inh: Six1/Eya2 interaction inhibition. activity change, % (concentration not given with the values). AID 651725. 360,000 compounds, 0.56% hits. AlphaScreen GST-Six1/His-Eya2 binding, biochemical; hits give low values. Q15475+O00167; in the data active means activity change below about -65%; inconclusive means mostly about -30% to -63%; further: on the % scale 0 is the no-effect control and ±100 the full control effect
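GST-Six1 + His-Eya2 (5X stock: 250/500 nM); Tris pH 8.0, 300 mM NaCl, 0.05% BSA, 0.02% Tween 20; GSH donor/Ni acceptor beads; 1 h 37 °C dark; AlphaScreen readout.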
G9a inh: inhibitors of human histone lysine methyltransferase G9a; Q96KQ7; G9a H3K9 monomethylation, AlphaScreen, 2 h; Potency, µM (doses to about 102 µM), inactives show at the highest dose activity, negative = inhibition, usual class: inhibitors; 350,000 compounds, 8.8% hits; further: potency means the concentration at half of the fitted maximal effect; on the % scale 0 is the no-effect control and ±100 the full control effect; nearly all actives have a fitted effect of over 75% in size
Target sequence (Q96KQ7 913-1193 limits assumed): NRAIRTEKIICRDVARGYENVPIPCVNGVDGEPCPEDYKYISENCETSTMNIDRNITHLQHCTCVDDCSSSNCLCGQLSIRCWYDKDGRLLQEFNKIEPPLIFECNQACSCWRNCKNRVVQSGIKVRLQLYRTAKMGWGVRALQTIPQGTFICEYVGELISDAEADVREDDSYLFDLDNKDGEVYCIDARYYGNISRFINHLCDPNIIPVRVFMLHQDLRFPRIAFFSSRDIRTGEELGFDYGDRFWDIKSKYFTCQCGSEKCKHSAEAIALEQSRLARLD
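Methyltransferase reactions run at room temperature for 2 h (20 nM enzyme, 500 nM biotin-H3K9 peptide, 20 uM SAM) after a 15 min compound preincubation; product detected by AlphaScreen beads and anti-H3K9me1 antibody.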
CtBP-E1A blk: blocks the CtBP interaction with E1A; AlphaScreen GST-E1A/His-CtBP binding, 1536-well; hits give low values; activity change, % (no concentration beside the values); 340,000 compounds, 0.49% hits; in the data active means activity change below about -65%; inconclusive means mostly about -30% to -63%; further: on the % scale 0 is the no-effect control and ±100 the full control effect
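Homogeneous bead-based format: GST-tagged E1A captured on glutathione donor beads, His-tagged CtBP on nickel acceptor beads; compounds precede bead addition by 2 h at 37 °C.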
HP1b chromo inh: HP1-beta chromodomain-methylated histone interaction inhibition; P83916; AlphaScreen HP1-beta / biotin-H3K9me3 peptide binding; Potency, µM (doses to about 114 µM), for the others: at the top dose activity change, negative = inhibition, hits mostly inhibitors; 390,000 compounds, 0.56% hits; AID 540317; further: potency means the concentration at half of the fitted maximal effect; nearly all actives have a fitted effect of over 70% in size
Target sequence (P83916 whole entry, looked up): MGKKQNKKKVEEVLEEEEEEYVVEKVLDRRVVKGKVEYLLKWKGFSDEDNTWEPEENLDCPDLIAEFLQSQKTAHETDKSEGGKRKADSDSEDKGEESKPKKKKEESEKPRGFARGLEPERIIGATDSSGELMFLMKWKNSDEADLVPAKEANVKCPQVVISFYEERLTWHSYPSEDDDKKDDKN
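AlphaScreen: HP1-beta (50 nM) preformed 30 min with biotin-H3(1-18)K9me3 peptide (50 nM) in PBS pH 7.4, 0.01% Tween-20. Compound added for 30 min at RT, then streptavidin donor/nickel chelate acceptor beads (10 ug/mL) for 30 min.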
JMJD2A Tudor inh: JMJD2A Tudor domain (human) inhibition. AlphaScreen JMJD2A-Tudor / H3K4me3 peptide binding. Potency, µM (series often up to 114 µM), without a hit: top-dose activity change, negative = inhibition, most hits filed as inhibitors. 390,000 compounds, 4.4% hits. O75164; further: potency means the concentration at half of the fitted maximal effect; on the % scale 0 is the no-effect control and ±100 the full control effect; nearly all actives have a fitted effect of over 50% in size
BAZ2B inh: BAZ2B (human) inhibition; AlphaScreen BAZ2B-H3K14Ac peptide displacement; Potency, µM (highest dose often 114 µM), inactives show at the highest dose activity change, negative = inhibition, actives largely listed as inhibitors; 360,000 compounds, 4.4% hits; further: potency means the concentration at half of the fitted maximal effect; on the % scale 0 is the no-effect control and ±100 the full control effect; nearly all actives have a fitted effect of over 60% in size
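In this displacement format the biotinylated H3(5-23) peptide acetylated at Lys14 serves as ligand at 50 nM, with BAZ2B at 50 nM in PBS pH 7.4 containing 0.01% Tween-20. Donor and acceptor beads are 10 ug/mL final.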
Starred values were filed as active, the others as inactive; ? = inconclusive; nt = no result given; [ ] = another dose, or the depositor's remark. Unless noted, the call rests on the fitted dose curve; in most records, active means well fitted inhibition curve with a large enough effect; inconclusive means small, poorly fitted or top-dose-only effect; inactive means no such curve, though single readings can be large or run the other way.

SMILES | Six1-Eya2 inh | G9a inh | CtBP-E1A blk | HP1b chromo inh | JMJD2A Tudor inh | BAZ2B inh
Cc1cccc(NC(=O)c2ccc(N3CCCCC3)c([N+](=O)[O-])c2)n1 | ? | ? | ? | ? | ? | 11µM*
COc1ccccc1NC(=O)c1nc[nH]c1C(=O)Nc1ccccc1OC | 0 | 11µM* | -3 | ? | -11% | ?
COCCCNC(=O)c1oc2ccc(S(=O)(=O)N3CCOCC3)cc2c1C | 0 | 4%[59 µM] | -7 | -8% | 89µM* | 1%
CCN(CC)c1ccc(NS(=O)(=O)c2cc(-c3onc(C)c3C)ccc2OC)c(C)c1 | nt | 8.9µM* | nt | -10% | ? | -16%
CC(=O)c1ccc(N2CCN(c3nc4c(S(=O)(=O)c5ccc(C)c(C)c5)nnn4c4ccc(Cl)cc34)CC2)cc1 | nt | 5%[59 µM] | nt | 15% | -9% | 1%
O=C(O)c1ccccc1NCCO | 10 | 50µM* | 3 | 15% | -16% | nt
COc1ccc(NC(=O)CCc2ccccc2)cc1NC(=O)c1ccco1 | -3 | 17%[59 µM] | 6 | 22% | -9% | 0%
CCOC(=O)c1ccc2c(c1)[n+](CC)c(C)n2-c1ccccc1 | 1 | 32µM* | 3 | -25% | 1% | ?
COc1ccc(/C=N/NC(=O)C(=O)Nc2ccccn2)cc1OC | 1 | ? | 0 | 15% | -28% | 0%
COc1ccccc1-c1noc(-c2ccccc2C(=O)NCc2ccco2)n1 | -2 | -3%[59 µM] | 0 | 30% | -14% | -19%
O=C1Nc2ccccc2N(O)N1c1ccc(Cl)cc1 | 9 | 2% | -8 | 16% | -3% | -17%
CCCc1nc2c(C)cc(C)cc2c(N)c1CC | -5 | ? | -8 | -11% | 4.5µM* | -34%
C=CC(C)(C)O[C@@H]1O[C@H](CO)[C@@H](O)[C@H](O)[C@H]1O | 5 | 8%[2.33 µM] | 2 | 19% | -9% | -6%
O=C(O)c1ccccc1NCc1ccsc1 | 10 | -26% | 3 | 42% | -4% | -18%
CCn1c(CCNC(=O)c2ccc(C)cc2)n[nH]c1=S | -7 | ? | -16 | -38% | 6.3µM* | 9%
Cc1nc(Nc2ccc(S(N)(=O)=O)cc2)sc1-c1ccccc1 | -13 | 32µM* | -3 | -19% | ? | ?
CC(=O)c1c(C)oc2c(Cl)cc(NS(=O)(=O)c3cc(C)c(C)cc3C)cc12 | nt | 14%[59 µM] | nt | 66% | -9% | 15%
COc1ccc(-c2cc(C(F)(F)F)nc(NCc3ccccc3)n2)cc1 | nt | 187%[59 µM] | nt | 205% | 115% | 175%
CC(=O)Nc1ccc(C(=O)OCC(=O)Nc2ccc(N3CCOCC3)cc2)cc1 | -3 | ? | -1 | 40% | -13% | -6%
O=C(CCn1c(=S)[nH]c2ccccc2c1=O)NCCc1ccccc1 | 3 | -31% | -4 | 26% | -2% | nt
COc1cccc2c1Oc1ncccc1N(c1ccc(C(=O)NCc3ccccc3Cl)s1)C2 | nt | -1%[59 µM] | nt | 53% | -7% | -5%
O=C(OCC#CCSc1nnc(-c2cccc3ccccc23)o1)c1ccc(OC(F)(F)F)cc1 | nt | nt | nt | nt | 16% | nt
CCN(CC)CCCC(C)NC(=O)c1c(NC(=O)c2ccccc2)sc2c1CCCC2 (centres undefined) | -3 | 79µM* | -3 | -10% | 45µM* | -14%
COc1ccc(-c2[nH]c(-c3ccc(Cl)cc3)nc2SCC(=O)NCC2CCCO2)cc1 (centres undefined) | nt | 0%[59 µM] | nt | 11% | -22% | -20%
O=C(NCCc1nc2ccccc2n1CCCOc1ccc2ccccc2c1)C1CCCCC1 | nt | nt | nt | 7%[57 µM] | -4%[57.1 µM] | nt
COC(=O)c1sc(NC(=O)c2ccc(Cn3cc(Cl)cn3)o2)c(C#N)c1C | -2 | 7.9µM* | -3 | -41% | ? | -37%
Cn1c(CBr)c(C(=O)c2ccc([N+](=O)[O-])cc2)c(=O)n(C)c1=O | -2 | 28µM* | 7 | 29% | -32% | -35%
CCN(CC)CCNc1ncnc2c1sc1nc(N3CCCC3)c3c(c12)CC(C)(C)OC3 | -15 | ? | -25 | ? | ? | 45µM*

Source: PubChem
